BRCT inh green = inhibitors of human BRCA1 BRCT-phosphoprotein interaction (green fluorophore); P38398; BRCA1 BRCT-phosphopeptide binding, green fluorescence polarization; Potency, µM (top dose mostly 76.9 µM), hits mostly inhibitors; 0.05% of 75,000 active
Target sequence (P38398 whole entry, looked up): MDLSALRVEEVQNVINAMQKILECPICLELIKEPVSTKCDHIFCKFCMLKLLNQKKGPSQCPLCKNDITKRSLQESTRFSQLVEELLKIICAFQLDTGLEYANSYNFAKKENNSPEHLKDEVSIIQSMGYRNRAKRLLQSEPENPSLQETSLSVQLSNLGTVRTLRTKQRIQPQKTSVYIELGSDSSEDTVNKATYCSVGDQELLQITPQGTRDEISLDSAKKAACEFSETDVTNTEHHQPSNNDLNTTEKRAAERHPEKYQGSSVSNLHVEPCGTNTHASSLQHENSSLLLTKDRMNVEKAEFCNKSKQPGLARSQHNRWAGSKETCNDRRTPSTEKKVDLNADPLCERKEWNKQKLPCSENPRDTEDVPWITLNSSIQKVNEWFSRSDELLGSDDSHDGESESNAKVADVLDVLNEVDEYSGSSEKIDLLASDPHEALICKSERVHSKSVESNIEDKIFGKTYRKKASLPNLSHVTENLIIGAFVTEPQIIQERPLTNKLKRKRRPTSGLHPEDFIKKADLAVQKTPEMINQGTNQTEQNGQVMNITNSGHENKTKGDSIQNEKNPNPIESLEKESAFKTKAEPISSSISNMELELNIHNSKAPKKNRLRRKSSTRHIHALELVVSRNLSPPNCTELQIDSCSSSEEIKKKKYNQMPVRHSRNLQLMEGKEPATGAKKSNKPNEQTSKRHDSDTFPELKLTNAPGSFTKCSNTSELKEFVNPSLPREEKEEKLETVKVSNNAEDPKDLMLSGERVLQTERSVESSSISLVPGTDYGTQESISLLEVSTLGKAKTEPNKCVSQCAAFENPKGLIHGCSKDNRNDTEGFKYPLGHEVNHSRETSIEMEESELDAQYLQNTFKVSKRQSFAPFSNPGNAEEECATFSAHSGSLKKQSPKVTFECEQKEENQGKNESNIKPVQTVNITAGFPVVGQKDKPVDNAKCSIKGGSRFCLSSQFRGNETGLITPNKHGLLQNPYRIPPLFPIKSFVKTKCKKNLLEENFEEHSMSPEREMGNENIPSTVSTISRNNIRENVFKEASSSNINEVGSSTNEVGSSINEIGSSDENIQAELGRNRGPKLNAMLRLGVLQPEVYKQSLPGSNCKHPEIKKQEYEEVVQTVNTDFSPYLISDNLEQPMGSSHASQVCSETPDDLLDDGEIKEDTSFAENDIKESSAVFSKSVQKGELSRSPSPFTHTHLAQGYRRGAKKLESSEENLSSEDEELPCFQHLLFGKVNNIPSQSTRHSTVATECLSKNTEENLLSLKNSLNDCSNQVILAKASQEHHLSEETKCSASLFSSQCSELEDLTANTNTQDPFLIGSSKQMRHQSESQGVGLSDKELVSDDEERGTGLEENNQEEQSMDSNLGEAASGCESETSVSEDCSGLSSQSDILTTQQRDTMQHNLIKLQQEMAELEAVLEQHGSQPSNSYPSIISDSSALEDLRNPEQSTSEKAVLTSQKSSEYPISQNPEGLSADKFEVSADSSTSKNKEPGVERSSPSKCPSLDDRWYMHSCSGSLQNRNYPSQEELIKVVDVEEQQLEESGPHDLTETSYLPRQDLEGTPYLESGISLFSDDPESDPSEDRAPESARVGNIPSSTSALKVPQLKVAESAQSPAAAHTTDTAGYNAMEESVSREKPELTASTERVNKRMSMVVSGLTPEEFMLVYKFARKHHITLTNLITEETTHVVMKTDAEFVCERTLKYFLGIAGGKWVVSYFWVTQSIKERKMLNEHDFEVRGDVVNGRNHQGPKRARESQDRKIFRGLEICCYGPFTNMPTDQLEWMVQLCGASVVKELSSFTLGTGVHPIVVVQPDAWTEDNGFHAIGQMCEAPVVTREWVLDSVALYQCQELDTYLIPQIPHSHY
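Compounds were incubated for 12 min at room temperature with a complex of 100 nM fluorescein-tagged pBACH1 decapeptide and 250 nM His-tagged BRCT protein. Buffer was phosphate pH 7.3 with EDTA, DTT and Tween 20. Disruption of binding lowers the polarization signal.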
TSHR ag = TSH receptor (human) agonism; P16473; HEK293-CNG-TSHR cells (CNG channel as cAMP sensor), membrane potential dye, cAMP; Potency, µM (series often up to 57.1 µM), actives largely listed as activators; 0.48% of 73,000 active; AID 926; active means well fitted activation curve with a large enough effect in the main read-out, with a control signal flat, not every such curve was filed as active; inconclusive means small, poorly fitted or top-dose-only effect, or a change in a side signal; inactive means no such curve, though single readings can be large or run the other way; reference of the percent scale not stated here;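 further: the control signal comes from parental cells without the receptor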
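HEK 293 cells stably expressing TSHR and a cAMP-gated CNG channel; parental CNG-only cells as counterscreen. Cells preloaded 60 min with membrane potential dye plus 100 uM RO 20-1724, then compound 30 min; fluorescence read at 590 nm.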
YjeE inh = inhibitors of E. coli YjeE (TsaE). Potency, µM. purified YjeE enzyme, qHTS inhibition assay. 0.05% of 71,000 active
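Purified YjeE (10 uM) with BODIPY Texas Red-labeled ADP probe (2 uM); compounds pin-transferred, 15 min at room temperature. Binding inhibition read as decreased fluorescence polarization; ADP titration as control.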
BRCT inh red = BRCT-phosphoprotein interaction inhibition (red fluorophore); P38398; BRCT-phosphopeptide binding, red fluorescence polarization; Potency, µM (titrated, usually from 76.9 µM), hits mostly inhibitors; 0.03% of 75,000 active; AID 892
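Fluorescence polarization: 100 nM His-tagged BRCA1 BRCT with 100 nM TAMRA-labelled phospho-BACH1 decapeptide, phosphate buffer pH 7.3 with 150 mM NaCl, DTT, 0.01% Tween 20; 12 min RT. Binding inhibition seen as FP decrease.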
HEK293 cAMP cs = raises cAMP in parental HEK293 cells, TSHR agonist counter-screen. parental HEK293 CNG cAMP sensor, membrane potential fluorescence. Potency, µM (series often up to 57.1 µM), hits mostly activators. 2.5% of 73,000 active. AID 938; further: nearly all actives have a fitted effect of over 55% in size
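Parental HEK 293 cells stably expressing a cAMP-gated CNG channel were loaded with membrane potential dye containing 100 uM RO 20-1724 for 60 min. Compound added for 30 min; depolarization read as fluorescence intensity at 590 nm.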
DNA Pol III inh = DNA polymerase III holoenzyme inhibition. reconstituted DNA polymerase III holoenzyme replication, biochemical. Potency, µM (titrated, usually from 57.1 µM). 0.25% of 71,000 active. AID 603
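Reconstituted *E. coli* holoenzyme (0.35 nM Pol III, 1 nM beta, 154 nM SSB, 2 nM primase) was preincubated with compound for 15 min at RT. Synthesis on 1.4 nM ssM13Gori ran 35 min, then was stopped with PicoGreen/EDTA and read as dsDNA fluorescence.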
Of the large screens only hits and unclear results are named; the others gave an inactive call. Hits are enriched below; roughly 3.2% of the tested compounds scored in any of these assays. Unless noted, the call rests on the fitted dose curve; in most records, active means well fitted curve in the direction sought with a large enough effect; inconclusive means small, poorly fitted or top-dose-only effect, or another doubt; inactive means no such curve, though single readings can be large; an effect the other way counts as inactive or inconclusive.

COc1ccc(-n2nnc3c(=O)n(Cc4ccccc4C)cnc32)cc1	none (no result: TSHR ag)
O=C1C=CC(=O)c2c1ccc1c2ccc2ccccc21	none
CC(=O)c1sc(NC(=O)C=C(C)C)nc1C	none
O=C(CSc1nc2c(sc3ccccc32)c(=O)n1CCO)NCC1CCCO1 (configuration not stated)	none
O=C1CCC(=O)N1CN(C(=O)c1ccco1)c1ccccc1	none
O=C(c1ccncc1)N1CCC[C@@]2(CCN(c3cccc(-c4ccccc4)c3)C2)C1	none
Cc1cc2oc(=O)cc(CN3CCCCC3C)c2c(C)c1Cl (configuration not stated)	TSHR ag inconclusive, HEK293 cAMP cs 25µM
COc1ccccc1CN(Cc1cc2cc(C)ccc2[nH]c1=O)Cc1nnnn1Cc1ccco1	TSHR ag inconclusive, HEK293 cAMP cs 20µM
c1cc(C(c2nnnn2C2CCCC2)N2CCOCC2)ccn1 (configuration not stated)	none
COc1ccc(-n2nnc3c(=O)n(Cc4cccc(C)c4)cnc32)cc1	TSHR ag inconclusive, HEK293 cAMP cs 25µM
O=C(COc1ccc2c(c1)CCC2)N1CCc2ccccc21	TSHR ag inconclusive, HEK293 cAMP cs 25µM
Cc1cc(C(=O)COC(=O)c2ccc3c(c2)OCO3)c(C)n1Cc1cccs1	TSHR ag inconclusive, HEK293 cAMP cs inconclusive
Cc1nc2cnc(N3CCOCC3)nc2n(CCc2ccccc2)c1=O	TSHR ag inconclusive, HEK293 cAMP cs 3.2µM
Cc1cc2sc(C)[n+](CCCOS(=O)(=O)O)c2cc1C	none
CCOc1ccccc1NC(=O)c1ccccc1-c1nc(-c2ccccc2OC)no1	TSHR ag inconclusive, HEK293 cAMP cs 20µM
O=C(Nc1nn[nH]n1)c1nc(-c2ccccc2)cc(=O)[nH]1	none
Cc1occc1C(=O)N1CCN(C(c2ccccc2)c2ccccc2)CC1	TSHR ag 32µM
COc1ccc2[nH]c(=O)c(CN(Cc3ccco3)Cc3nnnn3Cc3ccccc3)cc2c1	none
N[C@@H](Cc1c[nH]c2ccc(O)cc12)C(=O)O	TSHR ag inconclusive, HEK293 cAMP cs inconclusive
CCn1c(=S)sc2c(=O)n(-c3ccccc3)c(SC)nc21	TSHR ag inconclusive, HEK293 cAMP cs 25µM
CCOC(=O)c1cnc(-n2nc(C)cc2C)nc1Nc1ccc(N(C)C)cc1	none
CN(Cc1ccco1)c1nc(-c2ccccc2C(F)(F)F)nc2ccccc12	TSHR ag inconclusive, HEK293 cAMP cs 10µM
COc1cc(Cn2c(-c3nonc3N)nc3ccccc32)ccc1C	TSHR ag inconclusive, HEK293 cAMP cs 25.1µM
CCOc1ccc2[nH]c(=O)c(CN(Cc3ccco3)Cc3nnnn3Cc3ccccc3)cc2c1	TSHR ag inconclusive, HEK293 cAMP cs 32µM
CCNc1nc(NC(C)C)nc(N(C#N)CCOc2ccc(Cl)cc2Cl)n1	TSHR ag inconclusive, HEK293 cAMP cs 32µM
C[Si](C)(C)C#Cc1ccccc1NC(=S)Nc1ccccc1	none (no result: TSHR ag)
CC(=O)N1CCCc2cc(S(=O)(=O)CCC(=O)N3CCN(c4cccc(C)c4)C(C)C3)ccc21 (configuration not stated)	DNA Pol III inh 16µM
Cn1c(SCC(=O)NC2CCCC2)nnc1-c1ccc(S(=O)(=O)N2CCOCC2)cc1	TSHR ag inconclusive, HEK293 cAMP cs 25.1µM
Cc1cccc(CNc2nc(-c3ccccc3CN(C)C)nc3ccccc23)c1	TSHR ag inconclusive, HEK293 cAMP cs 0.79µM
CCCC[C@@H]1C[C@H]1C(NC(=O)Cc1ccccc1)c1ccc(-c2ccccc2)cc1 (some centres not stated)	TSHR ag 1µM
CC(=O)c1cc(-c2ccccc2)n(CC(=O)NCc2cccs2)c1C	TSHR ag inconclusive, HEK293 cAMP cs 16µM
C=CCOCC/C=C1/c2ccccc2C(OC)C1C (configuration not stated)	none (no result: YjeE inh, DNA Pol III inh)
Cn1c(=O)c(-c2ccc(F)c(F)c2)nc2cncnc21	none
CN1CCc2cc(Cl)c(O)cc2[C@@H](c2ccccc2)C1	TSHR ag inconclusive, HEK293 cAMP cs 25µM
CC(=O)c1sc(NC(=O)C2(F)C(F)(F)C(F)(F)C(F)(F)C(F)(F)C2(F)F)nc1C	TSHR ag inconclusive, HEK293 cAMP cs 13µM
O=C1c2ccccc2C(Nc2ccc(F)c(Cl)c2)N1c1ccccn1 (configuration not stated)	TSHR ag 20µM
COc1ccc(NC(=O)c2cc(Cl)ccc2NC(=O)c2ccco2)c(OC)c1	TSHR ag inconclusive, HEK293 cAMP cs 25µM
COc1ccc(-c2cc(C(F)(F)F)n3ncc(C(=O)NCC4CCCO4)c3n2)cc1 (configuration not stated)	TSHR ag inconclusive, HEK293 cAMP cs 10µM
CN1CCN(c2ncc3ncc(=O)n(CCC#N)c3n2)CC1	none
Cc1ccc2c(CN3CCN(Cc4ccc5c(c4)OCO5)CC3)cc(=O)oc2c1C	TSHR ag inconclusive, HEK293 cAMP cs inconclusive
Cc1ccc(CC(=O)N2CCC(c3nc4c(nnn4Cc4ccccc4)c(=O)[nH]3)CC2)cc1	none
COC(=O)c1cc(=O)[nH]c(=O)[nH]1	none
COc1ccc(OC)c(NC(=O)CCN2CCN(c3ccccc3F)CC2)c1	none
COc1ccc(CCNC(=O)Cn2c(-c3nonc3N)nc3ccccc32)cc1OC	TSHR ag inconclusive, HEK293 cAMP cs inconclusive
C=C(C)COc1ccc2c3c(c(=O)oc2c1OCC(=C)C)CCC3	TSHR ag inconclusive, HEK293 cAMP cs 25µM
CCC(CC)C(=O)Nc1cccc(-c2nc3ccccc3o2)c1	TSHR ag 6.3µM
CC(CCC(=O)O)C1CCC2C3CC[C@@H]4CCCC[C@@]4(C)C3CC[C@@]12C (some centres not stated)	none (no result: TSHR ag, YjeE inh, HEK293 cAMP cs, DNA Pol III inh)
COc1ccccc1CNc1cc(-c2ccccc2OC)ncn1	TSHR ag inconclusive, HEK293 cAMP cs 15.8µM
O=C(CSc1nnc(Cc2ccccc2)n1Cc1ccco1)NC1CCCC1	TSHR ag inconclusive, HEK293 cAMP cs inconclusive
O=C(c1cnn2c(C(F)(F)F)cc(-c3ccco3)nc12)N1CCCCCC1	TSHR ag inconclusive, HEK293 cAMP cs 32µM
CCOC(=O)c1cc2sccc2n1CC(=O)N1CCc2ccccc21	TSHR ag inconclusive, HEK293 cAMP cs 16µM
